PubChem BioAssay AID710 (SRMLSC, 2007)
Among all 98,000 compounds or so, about 150 (0.15%) were called active.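 The calls were made as follows: active = growth inhibition above about 50% at one test dose (limit read from the data); inactive = the rest.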 This excerpt belongs to a sample that is enriched for actives.

assay: growth inhibitors of wild-type E. coli, primary screen, strain BW25113, expanded library, OD600 (AID 710); conditions: OD600 absorbance, at 100 µM, hits give high values;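 also: growth measured after 20 h incubation at 37 °C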

| SMILES | growth inhibition |
| --- | --- |
| CCCC(=O)Nc1nc2ccc(NC(=O)c3cccnc3)cc2s1 | 8% (inactive) |
| Cc1cccc(NC(=O)C(C)N2C(=O)C3C4CC(C(Br)C4Br)C3C2=O)c1 (stereo unspecified) | 7% (inactive) |
| CCOc1ccc(S(=O)(=O)Nc2ccc(S(=O)(=O)Nc3cc(OC)ccc3OC)cc2)cc1 | -6% (inactive) |
| Cc1cc(-c2ccccc2)nc(N2CCC(C(=O)NC34CC5CC(CC(C5)C3)C4)CC2)n1 | -9% (inactive) |
| Cc1cc2c(cc1C)N(C(=O)CN1C(=O)c3ccccc3C1=O)C(C)(C)c1ssc(=S)c1-2 | -26% (inactive) |
| COc1ccccc1CSc1nc2ccccc2[nH]1 | 8% (inactive) |
| COC(=O)C(NC(=O)c1ccc(OC)cc1)(Nc1ncc(S(=O)(=O)c2ccc([N+](=O)[O-])cc2)s1)C(F)(F)F (stereo unspecified) | -3% (inactive) |
| S=C1SCN(CCN2CCOCC2)CN1Cc1ccccc1 | 50% (active) |
| N#C/C(=C1/CCCN1)c1ccccn1 | 3% (inactive) |
| CCN1CCN(c2ccc([N+](=O)[O-])cc2C(=O)c2ccc(Cl)cc2)CC1 | 8% (inactive) |
| FC(F)(F)c1ccc2nnc(-c3c(Cl)cccc3Cl)n2c1 | -2% (inactive) |
| O=C(NC1(C(F)(F)F)NC(=O)N(Cc2cccnc2)C1=O)c1ccccc1Cl (stereo unspecified) | -1% (inactive) |
| CCN(CC)C(=O)CSC1c2ccccc2C(=O)N1c1ccccc1 (stereo unspecified) | 1% (inactive) |
| Cc1cccc(NC(=O)N(Cc2cc3cc(C)cc(C)c3[nH]c2=O)CC2COCCO2)c1 (stereo unspecified) | -1% (inactive) |
| CCOc1cccc(SCc2noc(C(=O)NC(C)C)c2C(=O)O)c1 | -4% (inactive) |
| COc1ccc(-c2c(C(C)=O)c(C)nc3sc4c(=O)n(-c5ccc(C)cc5)nnc4c23)cc1 | -14% (inactive) |
| Cn1sc(NC(=O)c2ccccc2)nc1=O | -5% (inactive) |
| COc1ccc(-c2cn(-c3ccc(C)cc3)c(=O)n2CC(=O)Nc2ccc(OC)c(OC)c2)cc1 | -4% (inactive) |
| O=c1c2ccccc2c(-c2ccc(Br)cc2)nn1Cc1ccccc1 | -14% (inactive) |
| O=C(Nc1nnc(-c2ccc(Cl)cc2)o1)c1ccccc1Br | 57% (active) |
| Brc1ccc(OCCn2ccnc2)cc1 | 55% (active) |

| SMILES | growth inhibition |
| --- | --- |
| c1ccc2c(C[n+]3csc4ccccc43)cccc2c1 | -14% (inactive) |
| Cc1ccc(-c2nnc(-n3nnc4ccccc43)c3ccccc23)cc1 | -7% (inactive) |
| COc1ccccc1NC(=O)COc1ccc(C(=O)OCC(=O)N(C(C)C)C(C)C)cc1OC | -6% (inactive) |
| OC(COc1ccc2c(c1)CCC2)CN1CCN(c2cccc(Cl)c2)CC1 (stereo unspecified) | 0% (inactive) |
| COc1ccc(N2CCN(C(=O)CCc3nc(-c4ccc(C)cc4)no3)CC2)cc1 | -5% (inactive) |
| O=C(Nc1ccc2nc3n(c(=O)c2c1)CCCCC3)c1ccccc1Cl | -6% (inactive) |
| CCC1CCCCN1CCCNC(=O)C1CCC(Cn2c(=O)[nH]c3ccccc3c2=O)CC1 (stereo unspecified) | 4% (inactive) |
| Cc1ccc(C(=O)N2CCN(C(=O)N3CCOCC3)CC2)cc1 | 0% (inactive) |
| COC(=O)C1=C(Nc2ccc(OC)cc2)C=C(C)C(C(=O)OC)C1c1ccc(C)cc1 (stereo unspecified) | -13% (inactive) |
| COc1cccc(N(CC(=O)NCCSc2ccccn2)S(C)(=O)=O)c1 | -2% (inactive) |
| Cc1ccc(C2CC2C(=O)NN)cc1 (stereo unspecified) | -12% (inactive) |
| COc1ccc(-c2nn(C)c(=O)c3ccccc23)cc1NC(=O)COc1ccccc1 | 2% (inactive) |
| CCOC(=O)c1nc(C)n(-c2ccc(Cl)cc2Cl)n1 | 8% (inactive) |
| O=c1[nH]n(-c2cccc(Cl)c2)c2ncccc12 | -6% (inactive) |
| S=c1[nH]nc(-c2ccc(Cl)cc2)n1CC1CCCO1 (stereo unspecified) | 2% (inactive) |
| CCOc1ccc(S(=O)(=O)Nc2nc3cc(OC)ccc3s2)cc1 | -6% (inactive) |
| ON=C1/C(=N\O)CC2(C/C1=N/O)OCCO2 | 57% (active) |
| NC(N)=N/N=C/c1ccc(OCc2ccc(Cl)cc2Cl)cc1 | 97% (active) |
| CCCNC(=O)c1c(N)n(-c2ccc(S(N)(=O)=O)cc2)c2nc3ccccc3nc12 | -1% (inactive) |
| COc1ccc(C(C#N)Nc2ccccc2C)cc1 (stereo unspecified) | 5% (inactive) |
| CSCCC(C(=O)NC1=NCCS1)N1C(=O)c2ccccc2C1=O (stereo unspecified) | -1% (inactive) |

| SMILES | growth inhibition |
| --- | --- |
| CCOc1ccccc1C(=O)NCCCn1ccnc1 | 10% (inactive) |
| COc1cc(CNCc2cccs2)cc(Br)c1OC | 5% (inactive) |
| Cc1ccc(NC(=S)NC(=O)c2ccc(-c3ccccc3)cc2)c(C)c1 | -9% (inactive) |
| CN1C2CCC1/C(=C\c1ccccc1Cl)C(=O)/C2=C\c1ccccc1Cl | -3% (inactive) |
| O/N=C1\CC2(Cc3nonc31)OCCO2 | -4% (inactive) |
| Cn1ncc(Br)c1C(=O)NCc1cccs1 | 5% (inactive) |
| COC(=O)CNC(c1ccccc1Cl)c1cc(Br)ccc1NC(=O)CCN1CCOCC1 (stereo unspecified) | -3% (inactive) |
| CCc1cc(C(c2ccccc2OC)N2CCOCC2)c(NC(=O)c2ccccc2)s1 (stereo unspecified) | -3% (inactive) |
| CC(C)C(=O)Nc1cccc(NC(=S)NC(=O)C(c2ccccc2)c2ccccc2)c1 | -13% (inactive) |
| O=C(Cc1ccccc1)N/N=C/c1ccc(Cl)cc1Cl | 1% (inactive) |
| CC12c3ccccc3C(c3ccccc31)C1C(=O)N(Cc3cccnc3)C(=O)C12 (stereo unspecified) | -1% (inactive) |
| CC(C)NC(=O)C(=O)N/N=C/c1ccco1 | 0% (inactive) |
| CCc1nnc(NC(=O)CCC(=O)NCc2ccccc2OC)s1 | -2% (inactive) |
| O=C(NC(Nc1nc2ccc([N+](=O)[O-])cc2s1)(C(F)(F)F)C(F)(F)F)c1ccccc1 | 50% (active) |
| CC(C)c1ccc(C(=O)NCCCc2ccccc2)cc1 | 1% (inactive) |
| N#C/C(=C(/O)COc1cccc2ccccc12)c1nc2ccccc2[nH]1 | -8% (inactive) |
| CCOc1ccc(C(=O)NC(C(=O)NCc2ccccn2)C(C)C)cc1 (stereo unspecified) | -6% (inactive) |
| COc1ccc(-n2nc(C(=O)NCC(=O)Nc3cccc(C)n3)c3ccccc3c2=O)cc1 | -15% (inactive) |
| Cc1ccc(NC(=S)NC2CCCC2)cc1 | 10% (inactive) |
